Compound activity deposited in PubChem BioAssay by National Center for Advancing Translational Sciences (NCATS).
Shown are actives, neighbours in structure and some others; about 8% of the full set was active somewhere.
RORg inh – inhibitors of mouse ROR gamma transcriptional activity; Drosophila S2 Gal4-RORgamma UAS-luciferase reporter, 20 h; P51450; AID 2551; 310,000 compounds, 5.4% hits; Potency, µM (highest dose often 53.6 µM), for inactives: at the highest dose activity change, negative = inhibition, usual class: inhibitors; note: potency is the fitted concentration of half-maximal effect; nearly all actives have a fitted effect of over 60% in size
Target sequence (P51450 whole entry, looked up, the tested form may be a part): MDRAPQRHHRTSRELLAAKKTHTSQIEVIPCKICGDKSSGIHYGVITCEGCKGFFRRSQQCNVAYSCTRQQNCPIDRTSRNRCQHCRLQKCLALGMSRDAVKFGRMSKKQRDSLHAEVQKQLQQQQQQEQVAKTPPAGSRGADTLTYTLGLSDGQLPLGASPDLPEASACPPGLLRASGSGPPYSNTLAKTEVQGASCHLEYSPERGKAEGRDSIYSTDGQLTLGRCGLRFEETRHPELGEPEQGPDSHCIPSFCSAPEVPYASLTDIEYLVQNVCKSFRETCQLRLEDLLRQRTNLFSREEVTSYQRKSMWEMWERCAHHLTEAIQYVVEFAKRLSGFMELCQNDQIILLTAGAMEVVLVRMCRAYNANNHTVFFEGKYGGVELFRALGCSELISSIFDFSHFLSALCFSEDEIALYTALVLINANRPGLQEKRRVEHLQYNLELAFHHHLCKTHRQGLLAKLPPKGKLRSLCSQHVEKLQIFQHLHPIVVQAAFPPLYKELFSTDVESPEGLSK
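Stable Schneider cell line, Gal4 DNA-binding domain fused to ROR gamma, UAS-luciferase. Cmpd 1 hr RT → CuSO4 700 uM final → 20 hr RT → luciferase reagent 10 min → luminescence.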
VP16 counter – inhibits Gal4-VP16 luciferase reporter, ROR gamma counter-screen; Drosophila S2 Gal4-VP16 UAS-luciferase, luminescence, 20 h; Potency, µM (highest dose often 53.6 µM), without a hit: at the top dose activity, negative = inhibition, hits mostly inhibitors; 310,000 compounds, 3.5% hits; AID 2546;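 note: Gal4-VP16 expression switched on by copper sulfate through the metallothionein promoter; potency is the fitted concentration of half-maximal effect; nearly all actives have a fitted effect of over 50% in size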
Coupling enz – inhibits coupling enzyme system, counter-screen for aldolase hits; coupling enzyme system counterscreen, AmpLite Red fluorescence; activity change, negative = inhibition, % at 58.2 µM, hits read low; 290,000 compounds, 0.67% hits; in the data active = activity change below about -30%
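Coupling enzymes only (glyceraldehyde-3-phosphate) + compound, at 57.5 uM final, 10 min RT; add substrate/coupling/AmpLite Red mix, 20 min RT; fluorescence ex 525/em 598 nm. Actives flag coupling-system interference.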
ELG1 DNA repair – ELG1-dependent DNA repair inhibition | Potency, µM (top dose mostly 46.1 µM), inactives show at the highest dose activity change, negative = inhibition, most hits filed as inhibitors | AID 504467 | HEK293T ELG1-luciferase reporter, luminescence, 16 h; DNA damage induced by 5-fluorouridine | 330,000 compounds, 2.3% hits; note: potency is the fitted concentration of half-maximal effect; nearly all actives have a fitted effect of over 55% in size
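In this reporter screen, reduction of luminescence relative to DMSO vehicle indicated activity. Compounds and 5-fluorouridine were added together to 2,000 cells per well, incubated for 16 hr at 37 °C, then developed with ONE-Glo.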
TSHR antag – blocks TSH signaling through the human TSH receptor. P16473. TSHR-expressing cells, TSH-stimulated cAMP HTRF, 2 h; active compounds read low. activity change, negative = inhibition, % at 11.5 µM. 330,000 compounds, 0.2% hits;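 active = activity change below a set negative limit, meaning inhibition stronger than a set level, cut at about -70% in these data; inconclusive = activity change between two set negative limits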
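Antagonism was scored as loss of TSH-driven cAMP in TSHR cells, stimulated with 4nM TSH (EC80) for 2 hours at 37 deg C and detected by homogeneous HTRF competition immunoassay.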
Starred values were filed as active, the others as inactive; ? = inconclusive; . = no result shown. Unless noted, calls come from the whole dose curve; as a rule, active = well fitted curve in the direction sought with a large enough effect; inconclusive = small, poorly fitted or top-dose-only effect, or another doubt; inactive = no such curve, though single readings can be large; an effect the other way counts as inactive or inconclusive. % is set by controls: 0 for no effect and ±100 for the full control effect.

SMILES | RORg inh | VP16 counter | Coupling enz | ELG1 DNA repair | TSHR antag
NC(=O)c1ccccc1N/C=C/C(=O)c1ccc(F)cc1 | 0.56µM* | ? | -7 | ? | 8
CCOc1ccc(CC(=O)NCc2cn3c(C)csc3n2)cc1 | 3% | 5% | 0 | 4% | 7
Cc1ccc(C)c(NC(=S)N/N=C/C(C)c2ccccc2)c1 (stereo unspecified) | 0.56µM* | 7.1µM* | 2 | -4% | -1
COc1ccccc1/C=C/C=N/n1c(-c2ccc(C)cc2)n[nH]c1=S | 1.1µM* | 2.8µM* | 1 | 9% | 6
Cc1ccc2nc(N/N=C/c3ccccc3C#N)nc(-c3ccccc3)c2c1 | 11µM* | ? | 0 | 21µM* | -11
CCCCn1c(-c2ccco2)n[nH]c1=S | 4.5µM* | 7.1µM* | -2 | 16% | 5
CN1/C(=C/C=N/NC(=O)c2ccc([N+](=O)[O-])cc2)C(C)(C)c2ccccc21 | 1.8µM* | 2.2µM* | -1 | ? | -7
O[C@@H]1[C@@H]2c3cc4c(cc3CN3CCC(=C[C@@H]1O)[C@H]23)OCO4 | ? | 2.5µM* | 0 | . | .
Fc1ccccc1OCCn1c(=S)[nH]c2ccccc21 | 5.6µM* | 4.5µM* | 1 | 14% | 10
COc1cc(/C=C2\SC(=S)N(CCC(=O)Nc3ccc(O)cc3)C2=O)cc(OC)c1OC | ? | 8% | 0 | 23µM* | -44
O=C(NCCc1csc(-c2cccnc2)n1)c1ccccc1 | 0% | 5% | 0 | -5% | -1
O=c1c(O)c(-c2ccc3c(c2)OCO3)oc2ccccc12 | 6.3µM* | 11µM* | 4 | ? | -9
O=C(N/N=C/c1cccs1)c1cc(-c2ccc(Cl)s2)[nH]n1 | 10µM* | 7.9µM* | 1 | 5% | 13
Cc1ccc(S(=O)(=O)N(C)c2nc3ccccc3[nH]c2=S)cc1 | 4.5µM* | -10% | 3 | -12% | -7
COc1ccc(OC)c(-c2csc(NC(=O)Cc3ccccc3)n2)c1 | 19% | 22% | -3 | -24% | -3
CC(C)(C)n1cn[nH]c1=S | 11µM* | -13% | 3 | 2% | -3
Cc1ccccc1-c1ccc2ncnc(NCCN3CCOCC3)c2c1 | ? | -23% | 0 | . | .
O=C(NCc1nc2ccccc2[nH]1)C1CCCCC1 | 9% | -8% | 0 | 6% | -12
c1cncc(-c2nc(N3CCOCC3)c3ccccc3n2)c1 | -8% | -11% | 2 | -8% | 2
Cc1ccc(-n2c(=O)c3c4c(sc3n3c(=S)[nH]nc23)CCC4)cc1 | 11µM* | -3% | 1 | -13% | -18
CS(=O)(=O)c1ncc(Cl)c(C(=O)Nc2ccc3ccccc3c2)n1 | 2.8µM* | 4.5µM* | -1 | ? | ?
CN1CCN(C(=O)CCN2C(=O)/C(=C/c3ccccc3Cl)SC2=S)CC1 | 18µM* | -1% | 5 | -4% | 5
CCOCCN1CCN(c2c(C)c(C)nc3cc(-c4cc(OC)cc(OC)c4)nn23)CC1 | 1% | 14% | 1 | 16µM* | 6
CN(C)S(=O)(=O)c1ccc(C(=O)Nc2nc(-c3cc4ccccc4o3)cs2)cc1 | ? | 6.3µM* | -6 | 16% | ?
C=CCNC(=S)N/N=C/c1ccc(-c2ccc(OC)cc2)o1 | 0.56µM* | 1.8µM* | 0 | ? | -17
SMILES | RORg inh | VP16 counter | Coupling enz | ELG1 DNA repair | TSHR antag
COc1cccc(C(=O)NC(=S)N2CCN(c3ccc(C(F)(F)F)cc3[N+](=O)[O-])CC2)c1 | 0.56µM* | 0.63µM* | 1 | -20% | -4
NNc1ncnc2c1cnn2-c1ccccc1 | 11µM* | ? | -4 | -23% | 8
Cc1cccc(NC(=O)N(Cc2nc3ccccc3c(=O)[nH]2)C2CCCC2)c1 | -33% | -4% | 5 | -25% | -4
Cc1cccc(NC(=S)N2CCCCC2)c1 | ? | 18µM* | 10 | 24% | 7
CCOC(=O)C1=CN(Cc2ccco2)S(=O)(=O)N(CC)C1c1ccc(C(F)(F)F)cc1 (stereo unspecified) | . | . | . | 5% | 16
CC(C)(C)n1nc2c(c1NC(=O)c1cc(Cl)ccc1[N+](=O)[O-])CS(=O)(=O)C2 | -12% | -4% | -4 | 4% | -5
Cc1ccc(C(=O)NC2CCN(CC(=O)Nc3ccccc3Cl)CC2)cc1 | ? | -6% | 2 | 7% | 0
COc1ccccc1N=Cc1c(C)c(C#N)c2[nH]c3ccccc3n2c1=O | 7% | 14% | -20 | 5% | -9
CCN(CC)S(=O)(=O)c1cc(NC(=O)CSc2nnc(N)s2)ccc1C | . | . | . | -6% | -5
CCOc1ccc(C(=O)NC(=S)NCc2cccnc2)cc1 | ? | -22% | 0 | -3% | 6
Cc1cc(C)n(-c2nc3ccccc3nc2N2CCCCCC2)n1 | 11µM* | -12% | -1 | 1% | -6
COc1ccc(/C=N/N=C2/NC(=O)C(CC(=O)NC(C)C)S2)cc1 (stereo unspecified) | -22% | -9% | 0 | 16% | 1
c1cn(-c2ncnc3ccc(-c4ccoc4)cc23)cn1 | 4.5µM* | ? | 2 | . | .
CO/N=C(/C(=O)N[C@@H]1C(=O)N2C(C(=O)O)=C(CSc3cnns3)CS[C@H]12)c1csc(N)n1 | 16% | 1% | . | . | .
Cc1cccn2c(=O)c3cc(C(=O)NC4CCCC4)c(=N)n(CCCN4CCOCC4)c3nc12 | -7% | -19% | -2 | 5% | 0
CNC(=S)Nc1ccc(-c2nc3ccc(C)cc3s2)cc1 | 0.56µM* | 7.1µM* | -1 | ? | -16
C=CCNCc1ccccc1[N+](=O)[O-] | . | . | . | 8% | 5
O=C(CSc1ncccn1)N/N=C/c1cccc(OC2CSC2)c1 | 42% | 20% | -3 | -5% | 7
CC(C)(C)c1ccc(C(=O)Nc2ccc(Oc3cccnc3)nc2)cc1 | -37% | ? | 0 | 2.1µM* | -26
O=C(N/N=C/c1cnc2ccccc2n1)c1cccc(F)c1 | 1% | -13% | 1 | ? | -4
Cc1occc1C(=O)NNC(=S)Nc1ccccc1 | 14µM* | 10% | 3 | ? | -11
NC(=S)N/N=C/c1ccccc1 | 16µM* | 20µM* | 2 | 17% | 0
CCOC(=O)c1nn(-c2ccccc2)c(=O)c2c(N)scc12 | 6% | 4% | -45* | -17% | -3
CCNC(=S)NNC(=O)Cn1nc(C)cc1C | 10µM* | -21% | 0 | -7% | 10
COC(=O)[C@@H]1C[C@H]1[C@@H](NC(=O)c1cccnc1)c1ccccc1 | -1% | 18% | 0 | . | .
